Laboratory results published in PubChem BioAssay (NCI).
Compounds without any hit were thinned out: in the full panel of roughly 79,000, 15% have a hit. Values without a mark were called inactive. Active and inactive are the calls of the source. No stated cut-off is given here; in the data, active means growth inhibition above about 70%; inactive means the rest.

test: NCI Yeast Anticancer Drug Screen. Data for the bub3 strain (AID 167); conditions: S. cerevisiae bub3 mutant strain, at 11.0 µM, active compounds read high
How it was run: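 Screening used yeast with an engineered genetic alteration affecting cell cycle control. Compound-exposed cultures were compared with vehicle cultures, and reduced growth was taken as inhibition.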

**Q.** With `CCC/C(Cl)=N\OC(=O)Nc1cccc(C(F)(F)F)c1` as the molecule, how does the growth inhibition read?
**A.** Its growth inhibition is 51%.

**Q.** Which growth inhibition does the source give for `[O-][n+]1c2ccc(O)cc2nc2ccc(Cl)cc21` here?
**A.** The growth inhibition was 23%.

**Q.** Which growth inhibition does the source give for `Clc1ccccc1C1OC1c1ccccc1Cl` (stereo not given) here?
**A.** The growth inhibition was -47%.

**Q.** For `c1ccc2c(c1)c1ncccc1c1nccnc21`, which growth inhibition is on record?
**A.** Its growth inhibition is -1%.

**Q.** Which growth inhibition does the source give for `CC(=O)Nc1ccc2c(c1)C(=Nc1ccc(C(=O)O)cc1)c1ccccc1-2` here?
**A.** Its growth inhibition is 0%.

**Q.** With `COc1ccc(OC)c2cc3ccccc3cc12` as the molecule, how does the growth inhibition read?
**A.** Its growth inhibition is 22%.

**Q.** For `COc1cc(C2c3cc4c(cc3OC(NNc3ccccc3)C2C)OCO4)cc(OC)c1OC` (stereo not given), which growth inhibition is on record?
**A.** The growth inhibition was 73% (active).

**Q.** Which growth inhibition does the source give for `O=C1c2cc([N+](=O)[O-])ccc2-c2cccc(F)c21` here?
**A.** Its growth inhibition is 8%.

**Q.** With `CCCCCCCCCCCC(=O)N(C)C` as the molecule, how does the growth inhibition read?
**A.** The growth inhibition was 3%.

**Q.** Which growth inhibition does the source give for `CCCCCCCCCCCC1=C(O)C(=O)C=C(O)C1=O` here?
**A.** The growth inhibition was 54%.

**Q.** With `Cc1ccc(CSC(N)=Nc2ccccc2)cc1C` as the molecule, how does the growth inhibition read?
**A.** The growth inhibition was -4%.

**Q.** Which growth inhibition does the source give for `CCCCCCCCCCC1CCC(=O)O1` (stereo not given) here?
**A.** The growth inhibition was 0%.

**Q.** Which growth inhibition does the source give for `O=[N+]([O-])c1cc(CCl)ccc1CCl` here?
**A.** The growth inhibition was 46%.

**Q.** Which growth inhibition does the source give for `Nc1ccc2c(c1)C(=O)c1cccc(N)c1C2=O` here?
**A.** Its growth inhibition is 25%.

**Q.** With `CCCCCCCCCCNC(=O)OCC` as the molecule, how does the growth inhibition read?
**A.** The growth inhibition was 9%.

**Q.** Which growth inhibition does the source give for `CC1=C(C)Cc2c(O)ccc(O)c2C1` here?
**A.** The growth inhibition was -4%.

**Q.** Which growth inhibition does the source give for `COc1ccc2c(c1)C(=O)c1ccccc1C2` here?
**A.** Its growth inhibition is 74% (active).

**Q.** Which growth inhibition does the source give for `CCC(=O)OCCn1c2nc(=O)[nH]c(=O)c-2nc2cc(C)c(C)cc21` here?
**A.** Its growth inhibition is -5%.

**Q.** Which growth inhibition does the source give for `O=C(OCCN1CCCCCC1)C(c1ccsc1)C1CCCCC1` (stereo not given) here?
**A.** Its growth inhibition is 37%.

**Q.** Which growth inhibition does the source give for `Oc1c(Br)cc(Br)cc1C1CCCCC1` here?
**A.** Its growth inhibition is 25%.
